PNC assembly inh = High Content Assay for Compounds that inhibit the Assembly of the Perinucleolar Compartment | PC3M PTB-GFP, PNC prevalence imaging, 16 h; active compounds read low | activity change (PNC), negative = inhibition, % at 10 µM | 140,000 compounds, 3.1% hits | AID 2417, 2010;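 active means readout at or below -70, meaning at least 70% loss of cells showing the perinucleolar compartment, a nuclear body marking cancer cells; inconclusive means readout between -30 and a set limit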;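 further: plate controls were DMSO wells for no effect and camptothecin positive control wells for full effect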
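Read-out is percentage of cells bearing a perinucleolar compartment, from automated 20x imaging of fixed, Hoechst-stained PC3M PTB-GFP cells. Cells were seeded 4 h, then exposed 16 h to compound (23 nl of library stock) in duplicate plates.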
HTT cytoprotect = qHTS Multiplex Assay to Identify Dual Action Probes in a Cell Model of Huntington: Cytoprotection (ATP). AID 1471, 2008. 230,000 compounds, 0.14% hits. Potency, µM (highest dose often 56.4 µM), without a hit: cytoprotection (ATP increase), actives largely listed as activators. PC12 HTT-Q103 induced, cytoprotection, ATP luminescence, 40 h; further: potency means the concentration at half of the fitted maximal effect; % of control where 0% means no effect; nearly all actives have a fitted effect of over 45% in size
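Huntington model: PC12 line, ecdysone-inducible HTTQ103 exon1–GFP, tebufenozide 100 nM. Test articles in a dose series. Endpoint luminescence from cellular ATP.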
HTT aggregate = qHTS Multiplex Assay to Identify Dual Action Probes in a Cell Model of Huntington: Aggregate Formation (GFP) | Potency, µM (series often up to 46.1 µM), inactives show at the highest dose activity change, negative = inhibition, usual class: inhibitors | 220,000 compounds, 1.1% hits | PC12 HttQ103-GFP aggregates, Acumen cytometry, 40 h; further: potency means the concentration at half of the fitted maximal effect; on the % scale 0 is the no-effect control and ±100 the full control effect; nearly all actives have a fitted effect of over 60% in size
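PC12 cells with ecdysone-inducible HTT exon1 Q103-GFP, induced by 100 nM tebufenozide, given compounds in a concentration series. GFP aggregates (1–25 um, 6 SD above background) counted in lysates by laser-scanning cytometry, 488 nm excitation.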
An asterisk follows results filed as active; u = inconclusive; x = no result given; [ ] = dose if it differs, or a comment. Shown is part of a subset that was picked to be rich in hits. Unless noted, the call rests on the fitted dose curve; in most records, active means well fitted curve in the direction sought with a large enough effect; inconclusive means small, poorly fitted or top-dose-only effect, or another doubt; inactive means no such curve, though single readings can be large; an effect the other way counts as inactive or inconclusive.

SMILES	PNC assembly inh	HTT cytoprotect	HTT aggregate
O=C(CSc1nncs1)Nc1cc(-c2ccccc2)nn1-c1ccccc1	1.9	10.8%[10 µM]	8.2%
Cc1cc(C(=O)NN)c2cc(Br)ccc2n1	-7.2	-4.1%	-2.7%[9.22 µM]
CNCCCCc1cnc(C)c2[nH]c3ccccc3c12	x	3.55µM*	x
COc1ccc(C)cc1S(=O)(=O)N(CC(=O)NCc1ccc(Cl)cc1)Cc1ccccc1	-8.3	-25.4%[10 µM]	28.2µM*
Cc1cc(C)cc(OCc2ccc(C(=O)O)o2)c1	u	6.8%	-3.1%
CC(C)OC(=O)CSc1nnc(-c2ccncc2)n1N	-24.0	-9.3%	5.3%
CCCCNc1c2c3c(cccc3n(C)c1=O)C(=O)c1ccccc1-2	u	9.7%[10 µM]	u
Cc1ccc(S(=O)(=O)N2CCCN(S(=O)(=O)c3ccc4ccccc4c3)CC2)cc1	-100.0*	12.2%[10 µM]	u
Cc1nc(NCC2CC2)c2nnn(Cc3ccccc3)c2n1	x	-14.1%[10 µM]	-12.2%[9.22 µM]
COC(=O)CCn1nnc(-c2ccc(C)cc2)n1	-0.6	-0.3%[10 µM]	-0.6%
CC(C)N1CCN(Cc2ccc(Oc3ncccn3)cc2)CC1CCO (centres undefined)	x	-3.5%[10 µM]	4.8%[9.22 µM]
Cc1nc2ccccc2c(=O)n1/N=C/c1ccco1	x	x	0.6%
Cc1cc(N2CCOCC2)c2c(N)c(Br)cc(C)c2n1	-9.9	-26.0%	2µM*
COc1ccc(N2C(N)=C(C#N)C(c3cccnc3)C3=C2CC(C)(C)CC3=O)cc1 (centres undefined)	u	-2.6%[10 µM]	2.1%
O=C(Oc1ccccc1)N1CCC[C@@]2(CCN(c3ccccn3)C2)C1	x	25.0%	x
CCn1ccnc1CN1CCc2c([nH]c3ccccc23)C1C1CCCCC1 (centres undefined)	x	-6.3%[10 µM]	10.4%[9.22 µM]
Nc1ccccc1S(=O)(=O)O	x	-7.8%	x
COc1cc(NC(=O)c2cc3c(C)nc4ccccc4c3o2)cc(OC)c1OC	18.1	-4.3%	u
CC(C)(C)C(=O)NC1(C(F)(F)F)NC(=O)N(Cc2ccccc2)C1=O (centres undefined)	x	2.1%[10 µM]	25.2%[9.22 µM]
CCOC(=O)c1c(NC(=O)c2ccco2)sc(C(=O)N2CCCC2)c1C	20.3	-4.1%	-12.0%
CC(C)(C)c1ccc(CSc2nnc(-c3ccccn3)n2Cc2ccco2)cc1	u	6.3%	14.1µM*
Cn1nc(-c2ccc(C(=O)O)cc2)c2ccccc2c1=O	35.2	-4.6%	4.6%
O=C(c1ccc(-n2cccc2)cc1)N1CCCCC1	x	-30.3%[10 µM]	0.0%
C=CS(=O)(=O)c1ccc(Oc2ccc(S(=O)(=O)C=C)cc2)cc1	-134.0*	11.4%[10 µM]	x
COc1ccc(-c2noc(CN(C)CCC3CCCCO3)n2)cc1 (centres undefined)	x	-25.9%[10 µM]	-11.6%[9.22 µM]
SMILES	PNC assembly inh	HTT cytoprotect	HTT aggregate
Cc1ccc(NC(=S)NNC(=O)CCn2cc(C)cn2)cc1	4.7	-11.1%	18.2%
COc1ccccc1-c1nnc(SC(C(=O)c2c[nH]c3ccccc23)c2ccccc2)n1C (centres undefined)	6.1	4.47µM*	2.82µM*
COc1ccc(CNC(=O)CN(Cc2ccccc2)S(=O)(=O)c2ccc(Cl)cc2)cc1	22.7	-18.6%	u
COc1ccc(CCNC(=O)CSc2c[nH]c3ccccc23)cc1OC	x	-15.0%	-11.6%
C=CCn1c(NCCc2ccccc2)nc2c1c(=O)n(C)c(=O)n2C	u	11.0%[10 µM]	11.2µM*
Cc1nc2ccccn2c1C(=O)/C=C/c1ccc(F)cc1	-94.8*	-6.7%	u
O=C(N/N=C/c1ccco1)C1CC1c1ccccc1 (centres undefined)	-1.7	9.4%[10 µM]	13.2%
Cn1c2c(c(=O)n(C)c1=O)CN(CCCN1CCOCC1)CN2	-84.1*	-27.0%[0.074 µM]	-17.5%
COc1ccc(S(=O)(=O)Nc2ccccc2C(=O)Nc2nc(-c3ccc(F)cc3)cs2)cc1OC	3.3	u	10µM*
CC(C)C[C@H](NC(=O)OC(C)(C)C)C(=O)N1CCC(C(=O)N[C@@H](Cc2ccccc2)C(=O)O)CC1	49.6	7.9%	-6.6%
CCCCN(CCCNC(=O)c1c(C)cc(=O)oc1C)c1ccccc1	-97.8*	11.1%[10 µM]	-26.8%
O=C1CSC(=S)N1c1cccnc1	14.4	-12.9%[0.074 µM]	-20.4%
CC(C)C(=O)NC(=S)Nc1ccc(S(=O)(=O)NC(C)(C)C)cc1	-107.4*	1.6%	-5.9%
Cc1ccc(OC(=O)Nc2ccccc2)cc1	x	13.9%[10 µM]	5.4%
O=C(NNC(=O)c1cccs1)c1ccco1	x	4.2%[10 µM]	-15.0%[9.22 µM]

Screening data: PubChem, National Center for Advancing Translational Sciences (NCATS)
